Reference: PubChem BioAssay (NCATS)
Records with an inconclusive call do not appear. Entries that show only a call come without a potency. Active and inactive are the calls of the source. Calls follow the shape of the dose curve; as a rule, active = well fitted inhibition curve with a large enough effect; inconclusive = small, poorly fitted or top-dose-only effect; inactive = flat fitted curve, though single readings scatter.

Tested on: CP265
Test: qHTS profiling for inhibitors of Plasmodium falciparum proliferation (AID 504749); also: nearly all actives have a fitted effect of over 60% in size
Details: P. falciparum in erythrocytes, SYBR Green DNA, 72 h; series mostly up to 28.7 µM
Summary of the method: (§1)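 SYBR Green fluorescence (ex 485 nm, em 535 nm) reports parasite DNA after 72 h compound exposure of infected red cells at 0.3% parasitemia, 2.5% hematocrit; signal normalized to 0.29 uM artemisinin and vehicle wells.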
Potency is read from the fitted curve at half-maximal effect.

| SMILES | Potency |
| --- | --- |
| Cc1ncc([N+](=O)[O-])n1CC(C)O (centres undefined) | inactive |
| C[C@]12CCC(=O)C=C1CC[C@@H]1[C@H]2[C@@H](O)C[C@@]2(C)[C@H]1CC[C@]2(O)C(=O)CO | inactive |
| Oc1ccc(OCc2ccccc2)cc1 | inactive |
| CCCc1cc(=O)[nH]c(=S)[nH]1 | inactive |
| O=C(O)c1cc(=O)c2c(OCC(O)COc3cccc4oc(C(=O)O)cc(=O)c34)cccc2o1 | inactive |
| CC1(C)CCC(C)(C)c2cc(NC(=O)c3ccc(C(=O)O)cc3)ccc21 | inactive |
| CN(C)C(=O)COC(=O)Cc1ccc(OC(=O)c2ccc(N=C(N)N)cc2)cc1 | inactive |
| C=C(c1ccc(C(=O)O)cc1)c1cc2c(cc1C)C(C)(C)CCC2(C)C | inactive |
| CS(=O)(=O)OCCCCOS(C)(=O)=O | inactive |
| O=C(O)c1cccc(-c2noc(-c3ccccc3F)n2)c1 | inactive |
| O=C(CS(=O)Cc1ccco1)NCC=CCOc1cc(CN2CCCCC2)ccn1 (centres undefined) | inactive |
| CC(C)(S)[C@@H](N)C(=O)O | inactive |
| Cc1c(OCC(F)(F)F)ccnc1CS(=O)c1nc2ccccc2[nH]1 (centres undefined) | inactive |
| O=P(O)(O)C(O)(Cn1ccnc1)P(=O)(O)O | inactive |
| O=C(O)CCNC(=O)c1ccc(N=Nc2ccc(O)c(C(=O)O)c2)cc1 | inactive |
| CC(S)C(=O)NCC(=O)O (centres undefined) | inactive |
| CCC(C)(Oc1ccc(C2(c3ccc(OC(C)(CC)C(=O)O)cc3)CCCCC2)cc1)C(=O)O (centres undefined) | inactive |
| CC1(C)NC(=O)N(c2ccc([N+](=O)[O-])c(C(F)(F)F)c2)C1=O | inactive |
| CNC[C@H](O)c1ccc(O)c(O)c1 | inactive |
| C[C@H](Cn1cnc2c(N)ncnc21)OCP(=O)(O)O | inactive |
| CCCCN(CCCC)CCC(O)c1cc2c(Cl)cc(Cl)cc2c2cc(C(F)(F)F)ccc12 (centres undefined) | 0.0316 µM (active) |
| Cc1cc(=O)c2c(O)c3c(O)cc(=O)c4c3c3c(cc(O)c1c23)C(C)(C)C=4O | 1.58 µM (active) |
| Cc1cc2cc3c(C)cc(=O)oc3c(C)c2o1 | inactive |
| Nc1cccc2c1CN(C1CCC(=O)NC1=O)C2=O (centres undefined) | inactive |
| Nc1ccn([C@@H]2O[C@H](CO)[C@@H](O)C2O)c(=O)n1 (some centres undefined) | inactive |
| COc1cc2c(cc1OC)C1CC(=O)C(CC(C)C)CN1CC2 (centres undefined) | inactive |
| Nc1nc(Cl)nc2c1ncn2[C@H]1C[C@H](O)[C@@H](CO)O1 | inactive |
| CCOC(=O)c1c(C)n(C)c2ccc(O)cc12 | inactive |

Tested on: CP266
Test: as above
Details: P. falciparum in erythrocytes, SYBR Green DNA, 72 h; series mostly up to 28.7 µM
Summary of the method: as §1

| SMILES | Potency |
| --- | --- |
| Cc1ncc([N+](=O)[O-])n1CC(C)O (centres undefined) | inactive |
| C[C@]12CCC(=O)C=C1CC[C@@H]1[C@H]2[C@@H](O)C[C@@]2(C)[C@H]1CC[C@]2(O)C(=O)CO | inactive |
| Oc1ccc(OCc2ccccc2)cc1 | inactive |
| CCCc1cc(=O)[nH]c(=S)[nH]1 | inactive |
| O=C(O)c1cc(=O)c2c(OCC(O)COc3cccc4oc(C(=O)O)cc(=O)c34)cccc2o1 | inactive |
| CC1(C)CCC(C)(C)c2cc(NC(=O)c3ccc(C(=O)O)cc3)ccc21 | inactive |
| CN(C)C(=O)COC(=O)Cc1ccc(OC(=O)c2ccc(N=C(N)N)cc2)cc1 | inactive |
| C=C(c1ccc(C(=O)O)cc1)c1cc2c(cc1C)C(C)(C)CCC2(C)C | inactive |
| CS(=O)(=O)OCCCCOS(C)(=O)=O | inactive |
| O=C(O)c1cccc(-c2noc(-c3ccccc3F)n2)c1 | inactive |
| O=C(CS(=O)Cc1ccco1)NCC=CCOc1cc(CN2CCCCC2)ccn1 (centres undefined) | inactive |
| CC(C)(S)[C@@H](N)C(=O)O | inactive |
| Cc1c(OCC(F)(F)F)ccnc1CS(=O)c1nc2ccccc2[nH]1 (centres undefined) | inactive |
| O=P(O)(O)C(O)(Cn1ccnc1)P(=O)(O)O | inactive |
| O=C(O)CCNC(=O)c1ccc(N=Nc2ccc(O)c(C(=O)O)c2)cc1 | inactive |
| CC(S)C(=O)NCC(=O)O (centres undefined) | inactive |
| CCC(C)(Oc1ccc(C2(c3ccc(OC(C)(CC)C(=O)O)cc3)CCCCC2)cc1)C(=O)O (centres undefined) | inactive |
| CC1(C)NC(=O)N(c2ccc([N+](=O)[O-])c(C(F)(F)F)c2)C1=O | inactive |
| CNC[C@H](O)c1ccc(O)c(O)c1 | inactive |
| C[C@H](Cn1cnc2c(N)ncnc21)OCP(=O)(O)O | inactive |
| CCCCN(CCCC)CCC(O)c1cc2c(Cl)cc(Cl)cc2c2cc(C(F)(F)F)ccc12 (centres undefined) | 0.0907 µM (active) |
| Cc1cc2cc3c(C)cc(=O)oc3c(C)c2o1 | inactive |
| Nc1cccc2c1CN(C1CCC(=O)NC1=O)C2=O (centres undefined) | inactive |
| Nc1ccn([C@@H]2O[C@H](CO)[C@@H](O)C2O)c(=O)n1 (some centres undefined) | inactive |
| COc1cc2c(cc1OC)C1CC(=O)C(CC(C)C)CN1CC2 (centres undefined) | inactive |
| CCOC(=O)c1c(C)n(C)c2ccc(O)cc12 | inactive |
